Assay outcomes (PubChem BioAssay)
This is a sample that favours compounds with a hit; in the whole collection about 4.1% have one here.
ssDAF-12 act – S. stercoralis DAF-12 activation, primary screen; HEK293 ssDAF-12/GRIP1 lit1-tk-luc reporter, luminescence; % of 3 µM dafachronic acid response; activation, % at 6.8 µM; hit rate 1% among 370,000;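 active = activation above the mean over all tested compounds plus 3 SD, cut at about 0.9% in these data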;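 note: 0% = DMSO-only wells and 100% = 3 µM delta7-dafachronic acid wells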
hcDAF12 agonist – activates DAF-12 receptor from parasite H. contortus; HEK293 hcDAF-12 lit1-tk-luc reporter, luminescence; 0% DMSO, 100% Δ7-dafachronic acid; activation, % at 6.8 µM; hit rate 1.4% among 370,000; AID 652067;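 active = activation above the mean of all tested compounds plus 3 SD, cut at about 5.5% in these data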;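 note: 100% = response to 3 µM Δ7-dafachronic acid high control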
hgDAF-12 ag – agonists of H. glycines DAF-12 nuclear receptor; hit rate 1.8% among 370,000; activation, % at 6.8 µM; AID 687014; HEK293 GAL4-hgDAF12 UAS-luciferase reporter, agonist luminescence; normalized to butyrate control;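 active = activation above a cutoff set at the mean of all screened compounds plus 3 SD, cut at about 10% in these data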;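 note: 0% = DMSO wells and 100% = sodium butyrate wells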
DAX1 inh-1 – NR0B1 (DAX1) inhibition; P51843; HEK293 Gal4-DAX1 luciferase reporter, luminescence; inhibition, % at 6.75 µM; hit rate 0.99% among 340,000;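 active = inhibition above the mean over all tested compounds plus 3 SD, cut at about 4.2% in these data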;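 note: 0% = DAX1-transfected cells with DMSO and 100% = empty-vector control cells with DMSO; inhibition shows as a rise in luminescence from relieved DAX1 repression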
Target sequence (P51843 207-470 limits assumed): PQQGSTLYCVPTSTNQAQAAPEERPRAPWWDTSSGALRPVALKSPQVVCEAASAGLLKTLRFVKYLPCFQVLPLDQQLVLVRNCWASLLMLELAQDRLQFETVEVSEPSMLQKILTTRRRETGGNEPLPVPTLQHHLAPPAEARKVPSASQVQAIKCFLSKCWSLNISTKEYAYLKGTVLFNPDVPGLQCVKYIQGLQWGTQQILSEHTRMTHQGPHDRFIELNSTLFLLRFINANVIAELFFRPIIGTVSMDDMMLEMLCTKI
DAX1 inh-2 – blocks DAX1 repression of SF-1 activated StAR promoter; hit rate 1.1% among 370,000; AID 652010; inhibition, % at 6.8 µM; HEK293T StAR-luciferase reporter, SF-1/DAX-1 repression relief;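 active = inhibition above the mean over all tested compounds plus 3 SD, cut at about 3.6% in these data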;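 note: 0% = DAX-1 cells with DMSO and 100% = cells lacking DAX-1 with DMSO; higher inhibition means more luminescence from relief of DAX-1 repression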
Active calls of the source: *; . = not tested or not shown.

SMILES	ssDAF-12 act	hcDAF12 agonist	hgDAF-12 ag	DAX1 inh-1	DAX1 inh-2
O=CNc1cc(-c2ccccc2)cn2c(-c3ccc(F)c(Cl)c3)cnc12	1.5*	-1	2	.	1
COc1cccc(-c2cc(C(=O)N3C(C)CCCC3C)no2)c1 (stereo unspecified)	0	5.9*	4	2	2
Cn1c(C(=O)N[C@@H](C(=O)O)c2ccccc2)cc2cc(Cl)ccc21	1	5.9*	2	0	0
CN(C)c1ccc(-c2nc3ccccc3n2C)cc1	0	6	7	-3	4.0*
CC(=O)c1c(C)[nH]c(C(=O)N(CCc2ccccc2)Cc2ccccc2)c1C	-1	5.9*	-2	-1	0
CCOC(=O)[C@@H](CCc1ccccc1)N[C@@H](C)C(=O)N1CCC[C@H]1C(=O)O	-1	1	3	.	1
Cc1cccc(OCC(=O)Nc2cc(C)ccc2O)c1	1.1*	2	2	0	-1
CC(C)CN1CCN(CC#Cc2ccccc2)CC1CCO (stereo unspecified)	-1	1	-1	3	2
O=C(NCC(O)c1ccccc1)c1cccs1 (stereo unspecified)	0	2	12*	3	1
COc1ccc(/C=C2\Oc3cc(OCC(=O)N4CCC[C@H]4C(=O)O)ccc3C2=O)c(OC)c1	.	.	.	6.7*	.
Oc1ccccc1-c1nnc(SCCN2CCOCC2)n1Cc1ccccc1	1.1*	6.9*	0	0	0
CNC(C#Cc1ccccc1)c1ccccc1C(F)(F)F (stereo unspecified)	-1	-2	0	.	.
COc1ccc(CN2C(=O)c3cccnc3C2=O)cc1S(=O)(=O)NC(C)C	0	1	3	5.8*	0
O=C(CN(CCO)c1ccccc1)Nc1ccc(Cl)c(S(=O)(=O)N2CCOCC2)c1	-2	-2	-2	0	-1
O=C(c1ccc2c3n(nc2c1)-c1ccccc1CO3)N1CCCCC1	0	6.5*	11*	-2	3
O=C(Nc1ccccc1)Nc1scc2c1c(=O)oc1ccccc12	-1	0	1	.	0
Cc1ccccc1/C(N)=N/OC(=O)c1ccc(F)cc1	-1	3	5	0	1
COC(=O)C1CN(CCc2ccccc2)CCS(=O)(=O)N1Cc1ccc(C)cc1 (stereo unspecified)	-1	-2	1	.	-1
COc1cccc(NC(=S)N(CCC(C)C)C(C)c2ccncc2)c1 (stereo unspecified)	-1	2	1	0	0
NC(=O)Nc1n[nH]c(-c2ccccc2)n1	-1	1	0	0	0
COc1cccc(/C=C/C(=O)c2ccc3c(c2)OCCO3)c1OC	-1	0	10*	0	0
Cc1ccc(CSc2nc3c(c(N(C)C)n2)CCCC3)cc1	-2	-2	3	0	-1
Clc1c(-c2ccccc2)nc2ccccn12	1.6*	4	8	2	2
Nc1nc2n(n1)C(=O)CC(c1ccccc1)N2 (stereo unspecified)	-2	-1	-6	0	3.7*
COc1cccc(NC(=O)n2ccc3ccc(-c4ccc5ccn(C(=O)Nc6cccc(OC)c6)c5c4)cc32)c1	-1	-1	-1	.	-3
SMILES	ssDAF-12 act	hcDAF12 agonist	hgDAF-12 ag	DAX1 inh-1	DAX1 inh-2
CCC(C)(C)C1CCc2[nH]nc(C(=O)N/N=C(\C)c3ccco3)c2C1 (stereo unspecified)	-1	-2	-4	2	-1
Cc1nc(NC(=O)/C=C/c2ccccc2)sc1C(=O)N(C)C	-1	4	10*	0	1
CCC1CCc2sc(C(=O)Nc3cc(S(=O)(=O)N4CCOCC4)ccc3OC)cc2C1 (stereo unspecified)	-1	0	2	.	.
O=C(c1ccco1)N1CCCC(Nc2ccc3c(c2)OCCO3)C1 (stereo unspecified)	0	6.3*	2	1	2
N/C(=N\OCc1ccccc1)c1nonc1N	-1	2	11*	1	2
O=S(=O)(c1cnc[nH]1)N1CCc2ccccc21	0	2	0	1	0
c1ccc(Cn2cc(-c3ccccc3)cn2)cc1	-1	1	9	0	0
O=C(N/N=C/c1ccc(OC(=O)c2ccccc2Cl)cc1)c1ccccn1	.	.	.	1	.
O=C(NCCc1ccccc1)c1cccnc1	-1	1	11*	2	1
COc1cccc(/C=N/NC(=O)C(=O)N/N=C/c2cccc(OC)c2OC)c1OC	-1	-1	0	-1	0
CCCN=C(C)C1=C(O)c2ccccc2C1=O	-2	1	10	5.3*	1
COc1ccc(C(=O)C2CCCN(C(=O)c3cccnc3SC)C2)c(C)c1 (stereo unspecified)	-1	-3	-2	0	-1
N#Cc1ccc(/C=C2\CC3(OC(=O)c4ccco4)CCCN2C3)cc1 (stereo unspecified)	-1	-1	-3	.	1
C[C@H]1[C@@H](c2ccccc2)OC(O)([C@H](Cc2ccccc2)NC(=O)OC(C)(C)C)CN1C (stereo partly specified)	-2	-1	-1	.	.
COc1ccc(NC(=O)OC(C)C)cc1	0	4	11*	1	2
COCCNC(=O)CSc1nc2ccc(N3CCOCC3)cc2c(=O)n1CCc1ccccc1	-2	3	1	0	0
COc1ccc(NC(=O)c2cccc3ccccc23)cc1	-1	1	11*	0	0
CCOc1ccc(C(=O)N/N=C/c2ccccc2[N+](=O)[O-])cc1	-1	3	10*	0	3
FC(F)(F)c1cnc(Oc2cccc3ccccc23)c(Cl)c1	1.0*	3	2	0	0
O=C(Nc1ccccc1F)O[C@@H]1CC[C@@]23CCCN2C(=O)CCC[C@H]3C1	-1	1	0	.	.
Cc1ccc(C(=O)Nc2ccc3c(c2)OCCO3)cc1	0	1	9	-4	1
O=C1NC(=Nc2ccccc2)S/C1=C\c1ccccc1	1.0*	5	2	3	0
CC(C)[C@@H](C)/C=C/[C@@H](C)[C@H]1CC[C@@H]2[C@]1(C)CCC1[C@]23C=C[C@]2(C[C@@H](O)CC[C@]12C)N(c1ncc(C(F)(F)F)cc1Cl)O3 (stereo partly specified)	0	1	0	.	0
CCCCc1c(-c2ccccc2OC)ncn1Cc1cccc(-c2ccccc2)c1	-1	-2	-1	.	-2
COC(=O)C1CN(Cc2ccccc2)CCS(=O)(=O)N1Cc1cn(Cc2ccccc2)nn1 (stereo unspecified)	-2	0	0	.	0
Cn1c(C(=O)N2CCN(Cc3ccc4c(c3)OCO4)CC2)cc2sccc21	-2	-3	-3	1	-1
COc1cc2cnc(-c3ccsc3)cc2cc1OC	0	2	1	1	0
COc1ccc([N+](=O)[O-])cc1NC(=O)CSCc1ccc(Br)cc1	1.0*	2	2	-2	0
Cc1cc2nc(-c3ccccc3)c(Cc3ccsc3)n2c(C)c1Br	2.0*	2	6	.	0
